Screens as filed in PubChem.
Hits are enriched below; roughly 6.6% of the tested compounds scored in any of these assays.
MCF10A rerep = DNA re-replication induction in MCF 10a cells; AID 624296; 350,000 tested, 2.9% active; MCF 10A DNA re-replication, Hoechst nuclear intensity, 48 h; Potency, µM (highest dose often 46.1 µM), most hits filed as activators; also: nearly all actives have a fitted effect of over 50% in size
RGS4 inh = inhibitors of human regulator of G protein signaling 4; Potency, µM (doses to about 114 µM), usual class: inhibitors; P49798; Transcreener GDP fluorescence polarization, RGS4-accelerated GTP hydrolysis; AID 504845; 390,000 tested, 0.039% active; also: nearly all actives have a fitted effect of over 75% in size
Target sequence (P49798 whole entry, looked up): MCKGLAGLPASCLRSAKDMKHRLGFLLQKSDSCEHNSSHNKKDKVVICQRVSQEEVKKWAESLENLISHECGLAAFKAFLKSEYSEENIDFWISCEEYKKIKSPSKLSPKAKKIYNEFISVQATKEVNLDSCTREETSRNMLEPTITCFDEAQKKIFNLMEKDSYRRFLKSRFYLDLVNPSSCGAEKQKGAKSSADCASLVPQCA
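MLSMR compounds (23 nl, pin-transferred) preincubated 10 min at room temperature with a 500nM (2x) first reagent, then RGS4 at 900nM (2x) plus Transcreener GDP mix added; fluorescence polarization (620/688 nm) read before and after 90 min at 30 °C.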
KB-V1 cytotox = KB-V1 MDR subline cytotoxicity | KB-V1 MDR cells viability, CellTiter-Glo, 72 h | Potency, µM (highest dose often 46.1 µM), usual class: cytotoxic | 400,000 tested, 3.4% active | AID 1347076; also: nearly all actives have a fitted effect of over 60% in size
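Cytotoxicity toward P-gp-expressing KB-V1 cells was determined as loss of CellTiter-Glo luminescence after 72 h at 37 degrees C. Compounds were tested in quantitative HTS format across a concentration range, with curves fitted to normalized data.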
TSG101-PTAP inh = blocks PTAP/TSG101 interaction to inhibit HIV-1 budding; AID 493005; Fluorescence polarization, FITC-PTAP peptide / Tsg101 binding; Potency, µM (highest dose often 115 µM), most hits filed as inhibitors; 340,000 tested, under 10 active; active = well fitted inhibition curve with a large enough effect in the main read-out, with a control signal flat, not every such curve was filed as active; inconclusive = small, poorly fitted or top-dose-only effect, or effect the other way, or a change in a side signal; inactive = no such curve, though single readings can be large or run the other way
Target sequence (Q99816 whole entry, looked up): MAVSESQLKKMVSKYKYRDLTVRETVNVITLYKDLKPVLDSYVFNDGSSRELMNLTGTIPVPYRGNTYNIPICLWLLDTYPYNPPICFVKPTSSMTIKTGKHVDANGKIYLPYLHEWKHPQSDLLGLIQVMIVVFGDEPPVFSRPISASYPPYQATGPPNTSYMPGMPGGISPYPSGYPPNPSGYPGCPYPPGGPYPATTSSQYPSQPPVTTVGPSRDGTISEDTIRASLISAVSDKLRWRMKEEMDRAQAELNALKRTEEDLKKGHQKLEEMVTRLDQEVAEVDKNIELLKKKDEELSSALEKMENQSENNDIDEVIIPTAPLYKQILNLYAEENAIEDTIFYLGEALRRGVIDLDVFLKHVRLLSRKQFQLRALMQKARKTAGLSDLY
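Fluorescence polarization binding of Tsg101 binding domain (10 uM final) to FITC-labeled PTAP peptide (50 nM final) in HEPES pH 7.5 buffer with NaCl, Tween 20, EDTA, TCEP. Compounds added before peptide; binding 20 min at RT.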
KB-3-1 cytotox = KB-3-1 parental cell cytotoxicity. KB-3-1 viability, CellTiter-Glo ATP luminescence, 72 h. Potency, µM (doses to about 46.1 µM), most hits filed as cytotoxic. 400,000 tested, 1.4% active; also: nearly all actives have a fitted effect of over 60% in size
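KB-3-1 parental drug-naive adenocarcinoma cells in DMEM/10% FBS, incubated 72 h at 37 C with pin-transferred compounds across a concentration series. Viability by CellTiter-Glo luminescence; concentration-response curves fitted after normalization.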
SW480 rereplic = DNA re-replication induction in SW480 cells | SW480 DNA re-replication, Hoechst DNA content imaging, 48 h | Potency, µM (series often up to 46.1 µM), actives largely listed as activators | 340,000 tested, 1.8% active | AID 624297; also: nearly all actives have a fitted effect of over 55% in size
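SW480 cells exposed to compounds for 48 hr at 37 C, 5% CO2, then Hoechst-stained 40 min. Nuclear DNA content imaged by fluorescence scanning (405 nm excitation, 500-530 nm emission); re-replication scored as increased high-intensity nuclei.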
Numbers stand for hits; - = inactive; ? = inconclusive; . = no result given; [ ] = dose if it differs, or a comment. Unless noted, calls follow the shape of the dose curve; as a rule, active = well fitted curve in the direction sought with a large enough effect; inconclusive = small, poorly fitted or top-dose-only effect, or another doubt; inactive = no such curve, though single readings can be large; an effect the other way counts as inactive or inconclusive.

SMILES	MCF10A rerep	RGS4 inh	KB-V1 cytotox	TSG101-PTAP inh	KB-3-1 cytotox	SW480 rereplic
COc1ccc(NC(=O)c2ccccc2OCC(=O)Nc2ccc(Br)cc2)cc1	.	.	-	.	-	.
COC(=O)c1sc(NC(=O)C2CCCO2)c(C(=O)OC)c1C (stereo unspecified)	-	-	-	-	-	-
O=C(NCc1ccco1)/C(=C/c1cccc(C(F)(F)F)c1)c1nc2ccccc2[nH]1	23µM	-	21µM	-	?	?
COc1ccccc1-c1ccc(=O)n(CC(=O)NC2CCc3ccccc32)n1 (stereo unspecified)	-	-	-	-	-	-
O=c1c2c(-c3ccccc3)csc2ncn1/N=C/c1cccc([N+](=O)[O-])c1O	-	-	-	-	-	?
O=C1C(C=Nc2ccccc2O)=C(O)c2ccccc21	5.2µM	-	-	-	-	?
Cc1ccc2scc(N3CCCC(C)C3)c(=O)c2c1 (stereo unspecified)	.	-	-	.	-	.
Cc1c(Cc2ccccc2)c(NCCN(C)C)n2c(nc3ccccc32)c1C#N	23µM	-	?	-	-	29µM
CCOc1cc(Br)c(C=O)cc1OCC	?	-	-	-	?	13µM
COc1ccc(-n2nc3c(c2NC(=O)c2c(-c4ccccc4Cl)noc2C)CS(=O)(=O)C3)cc1	-	-	9.2µM	-	-	-
CCCCCCCCCCCCC(=O)N1CCCC[C@H]1CNC(=O)[C@@H](N)CCCCN	.	-	.	.	.	.
C=C(C)c1cccc(C(C)(C)NC(=O)N2CCC(C)CC2)c1	-	-	18µM	-	-	-
CCOc1ccc(NC(=O)c2oc3ccccc3c2NC(=O)Cc2cccs2)cc1	.	-	-	.	-	.
COc1ccc(-c2nc3cccc(C)n3c2Nc2ccc(C)cc2)cc1	.	-	.	.	.	.
Cc1ccc2nc(SCC(=O)Nc3ccc(C)c([N+](=O)[O-])c3)[nH]c2c1	-	-	-	-	-	-
CCc1nnc(NS(=O)(=O)c2ccc(N/C=C\C(=O)c3ccc4ccccc4c3)cc2)s1	23µM	-	-	-	-	-
CCCCc1c(C)c(C#N)c2nc3ccccc3n2c1NCCN(C)C	23µM	-	-	-	-	?
Cc1nn(Cc2ccccc2)c(Cl)c1/C=N/NC(=O)CNc1cccc(C(F)(F)F)c1	?	-	9.2µM	-	-	-
CC(C)Sc1nc2c(c(=O)[nH]c(=O)n2C)n1Cc1ccc(Cl)cc1	-	-	-	-	-	-
Cc1ccccc1OCCNc1cc(N2CC(C)NC(C)C2)ccc1[N+](=O)[O-] (stereo unspecified)	-	-	21µM	-	?	-
CCOC(=O)c1c(-c2ccc(-c3ccccc3)cc2)csc1NC(=O)CCN1CCOCC1	8.2µM	-	-	-	?	-
CC(C)c1nc(SCC(=O)c2ccc(F)cc2)c2ccccc2n1	3.3µM	-	-	-	-	?
Cc1ccc(-c2cc(-c3ccc(F)cc3)nc(N)c2C#N)o1	3.7µM	?	-	-	-	12µM
Cc1ccc(NC(=O)CSc2n[nH]c(-c3ccccn3)n2)cc1	?	-	-	-	?	5.2µM
C#CC(=O)N(c1cc(OC)ccc1OC)C(C(=O)NC1CCCC1)c1cccs1 (stereo unspecified)	-	-	?	-	15µM	0.15µM
SMILES	MCF10A rerep	RGS4 inh	KB-V1 cytotox	TSG101-PTAP inh	KB-3-1 cytotox	SW480 rereplic
CCC(CC)C(=O)Oc1c(Sc2ccccc2[N+](=O)[O-])c(C)nn1C(C)(C)C	-	-	15µM	-	-	-
COc1cc(Br)c(/C=C/c2ccc3cccc(O)c3n2)cc1OC	-	-	-	-	-	-
Cc1cccc(N2CCN(C(=O)c3ccc4nc(-c5ccco5)c(-c5ccco5)nc4c3)CC2C)c1 (stereo unspecified)	12µM	-	-	-	?	?
O=C(Nc1ccc2c(c1)OCO2)c1cc(-c2ccc(Cl)cc2)on1	.	-	-	.	-	.
COc1ccc(C2/C=C\CN(C(=O)c3ccccc3)C(C)C(=O)N2Cc2ccc(F)cc2)cc1 (stereo unspecified)	.	-	.	.	.	.
CC(=O)c1ccc(N2CCN(C(=O)c3cn(C)c(=O)c4c3c3ccccc3n4C)CC2)cc1	.	-	-	.	-	.
O=c1[nH][nH]c(-c2ccccc2)c1-c1ccccc1	-	-	-	-	?	-
Cc1ccc2nc(NC(=O)c3ccc(S(=O)(=O)N4CCCc5ccccc54)cc3)sc2c1	16µM	-	-	-	-	?
O=C(NCC(c1ccc(F)cc1)N1CCOCC1)c1ccc([N+](=O)[O-])o1 (stereo unspecified)	18µM	-	?	-	?	10µM
CN(C)S(=O)(=O)c1ccc2c(c1)N(CC(=O)NCc1ccccc1)C(=O)C1CCCCN21 (stereo unspecified)	.	-	-	.	-	.
COC(=O)c1ccc(NC(=O)c2cc(-c3ccccn3)nc3ccccc23)cc1	-	-	-	-	-	-
CCSc1n[nH]c2nc3c(c(=O)n12)C1(CCCCC1)Cc1ccccc1-3	5.2µM	?	-	-	-	-
CC1CC(C)CN(C(=O)/C=C/c2ccc([N+](=O)[O-])s2)C1 (stereo unspecified)	-	-	?	-	-	?
CCCSc1nsc(NC(=O)C(c2ccccc2)c2ccccc2)n1	?	-	?	-	26µM	?
Cc1ccc2nc(NCC(=O)O)nc(-c3ccccc3)c2c1	-	-	-	-	-	-[9.22 µM]
O=C(c1noc2c1CCCC2)N1CCN(c2ccccc2)CC1	-	-	18.4µM	-	-	-
C=CCn1c(C)cc(C2=NNC(=NCc3ccccc3)SC2)c1C	?	-	9.2µM	-	?	?
O=C(CN1C(=O)C2(SCC(=O)N2c2cccc(Cl)c2)c2ccccc21)NCc1ccccc1 (stereo unspecified)	.	-	?	.	-	.
Nc1c(C(=O)c2ccccc2)sc2nsc(SCCN3CCCC3)c12	21µM	-	?	?	?	?
CCOc1ccc(N)c(SSc2cc(OCC)ccc2N)c1	?	?	-	-	-	-
Cc1ccc(S(=O)(=O)N2CCN(C(=O)C(C)Cn3nc(C)c(C)c3C)CC2)cc1 (stereo unspecified)	-	-	-	-	-	-
Cc1ccccc1C(=O)N/N=C/c1cccc2ccccc12	-	-	-	-	-	-
Cc1ccc(NC(=O)C(=Cc2ccc(C(=O)O)cc2)C(=O)Nc2ccc(C)cc2C)c(C)c1	2.6µM	?	?	-	?	18µM
C=COC(=O)NC1CCc2cc(OC)c(OC)c(OC)c2-c2ccc(SC)c(=O)cc21 (stereo unspecified)	-	-	?	-	0.0065µM	?
CCOC(=O)C1=C(C)n2c(s/c(=C/c3cccc([N+](=O)[O-])c3)c2=O)=NC1c1ccc(O)c(OC)c1 (stereo unspecified)	16µM	-	18µM	-	?	?
Cc1cccc(N2CCN(S(=O)(=O)c3csc(C(N)=O)c3)CC2)c1C	.	-	-	.	21µM	.
